Measured values taken from PubChem BioAssay (NCATS).
Records with an inconclusive call do not appear. Activity calls are given as the source filed them. Calls follow the shape of the dose curve; as a rule, active = well fitted inhibition curve with a large enough effect; inconclusive = small, poorly fitted or top-dose-only effect; inactive = no such curve, though single readings can be large or run the other way.

The compounds below were run against Cytochrome P450 3A7 (Homo sapiens) (UniProt P24462) (assay: Cytochrome P450 family 3 subfamily A member 7 (CYP3A7) small molecule antagonists: luciferase biochemical qHTS assay (AID 1963596; also: nearly all actives have a fitted effect of over 40% in size)). Conditions: P450-Glo CYP3A7 enzyme luminescence, 1 h; series mostly up to 57.4 µM; activity change, negative = inhibition: at the top concentration.
Cytochrome P450 3A7 (Homo sapiens), sequence (P24462 whole entry, looked up): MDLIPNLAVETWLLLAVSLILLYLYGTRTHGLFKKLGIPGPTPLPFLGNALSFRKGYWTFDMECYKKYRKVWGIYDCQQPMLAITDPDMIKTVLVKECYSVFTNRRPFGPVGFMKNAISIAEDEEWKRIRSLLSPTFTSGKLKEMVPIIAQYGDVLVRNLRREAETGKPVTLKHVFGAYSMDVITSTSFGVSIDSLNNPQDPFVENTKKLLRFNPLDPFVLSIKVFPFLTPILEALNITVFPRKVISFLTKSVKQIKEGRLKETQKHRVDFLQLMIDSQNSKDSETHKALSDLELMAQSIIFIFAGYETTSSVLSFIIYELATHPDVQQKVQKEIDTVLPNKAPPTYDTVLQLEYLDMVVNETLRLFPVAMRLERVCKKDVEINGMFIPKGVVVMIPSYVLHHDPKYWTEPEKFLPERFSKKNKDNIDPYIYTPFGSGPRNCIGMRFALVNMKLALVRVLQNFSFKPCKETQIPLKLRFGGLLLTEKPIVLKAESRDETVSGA
Summary of the method: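 Luminescence read-out (relative luminescence units) after 20 min with detection reagent, which stops the reaction. Enzyme, proluciferin substrate and compound preincubated 10 min, RT; NADPH regeneration system then started 1 h reaction. Ketoconazole as positive control.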
% is scaled to controls: 0 for no effect and ±100 for the full control effect; potency is read from the fitted curve at half-maximal effect.

Structure (SMILES)	activity change, negative = inhibition	Potency
O=S(O)CO	-20.8% (inactive)	
C=C(C)[C@H]1CC=C(C)CC1	3.11% (inactive)	
O=c1[nH]ccc2cc(OC3CCNCC3)ccc12	0% (inactive)	
N#C/C(=C/c1ccccc1Cl)c1nc2ccccc2c(=O)[nH]1	-15.4% (inactive)	
CC[C@H]1OC(=O)C[C@@H](O)[C@H](C)[C@@H](O[C@@H]2O[C@H](C)[C@@H](O[C@H]3C[C@@](C)(O)[C@@H](O)[C@H](C)O3)[C@H](N(C)C)[C@H]2O)[C@@H](CC=O)C[C@@H](C)C(=O)/C=C/C(C)=C/[C@@H]1CO[C@@H]1O[C@H](C)[C@@H](O)[C@@H](OC)[C@H]1OC	0.133% (inactive)	
COc1ccc(-c2nc(-c3ccc(-c4cccc(Cl)c4)o3)[nH]c2-c2ccc(OC)cc2)cc1	-10.6% (inactive)	
Cc1cccc(NC(=O)Cn2c(=O)n(Cc3ccc(C(=O)NCc4ccc5c(c4)OCO5)cc3)c(=O)c3ccccc32)c1	0.364% (inactive)	
CCn1c(N)c(C(=O)NC)c(=O)c2ccc(C#C[C@@](C)(O)COC)nc21	3.98% (inactive)	
O=C(O)CN(CC(=O)O)Cc1cc2c(-c3ccccc3C(=O)O)c3cc(CN(CC(=O)O)CC(=O)O)c(=O)cc-3oc2cc1O	0.913% (inactive)	
CC1CCCCC1N(Cc1ccccc1)[S+](=O)([O-])c1ccc([S+](=O)([O-])N(C)C)cc1 (stereo not given)	0.838% (inactive)	
Cc1ccc(-c2nnc(Nc3ccccc3)c3ccccc23)cc1S(=O)(=O)NCc1nc2ccccc2[nH]1	0% (inactive)	
COC(=O)c1ccccc1O	-3.03% (inactive)	
Cc1cc(OCCCS(C)(=O)=O)cc(C)c1-c1cccc(COc2ccc3c(c2)OCC3CC(=O)O)c1 (stereo not given)	0% (inactive)	
COc1ccc(CC(=O)Nc2c(C(=O)N3CCN(c4ccccc4F)CC3)oc3ccccc23)cc1OC	0% (inactive)	
O=C(O)C1CSC(C(=O)O)N1 (stereo not given)	-9.82% (inactive)	
COc1ccc(NC(=O)Cn2ccn(-c3ccc(C)c(C)c3)c(=O)c2=O)cc1Cl	-18.1% (inactive)	
S=C=Nc1ccc(N=C=S)cc1	2.64% (inactive)	
O=C(NC1CCC1)c1ccc(C#Cc2cccc(F)c2)nc1	8.39% (inactive)	
CCN(CCCO)CCCOc1ccc2c(Nc3cc(CC(=O)Nc4cccc(F)c4)[nH]n3)ncnc2c1		14.1 µM (active)
OC1CCC(Nc2ncc3nc(Nc4c(F)cc(F)cc4F)n([C@H]4CCOC4)c3n2)CC1 (stereo not given in full)	-16.8% (inactive)	

Structure (SMILES)	activity change, negative = inhibition	Potency
NC[C@H]1CCC[C@@H](CNC(=O)[C@@H](Cc2c[nH]c3ccccc23)NC(=O)N2CCC3(C=Cc4ccccc43)CC2)C1	0% (inactive)	
COc1ccc(-c2nc3n(n2)C(c2ccc(OC)c(OC)c2)C(C(=O)Nc2cccnc2)=C(C)N3)cc1 (stereo not given)	-20% (inactive)	
O=P(O)(O)OC(CO)CO	-2.72% (inactive)	
NC(Cc1ccc(O)c(O)c1)C(=O)O (stereo not given)	0% (inactive)	
COc1ccccc1Nc1nc(-c2ccccc2F)nc2ccccc12	-2.5% (inactive)	
C=CCNCCCCCC[N+](C)(C)C	3.31% (inactive)	
O=C1C(c2[nH]c3ccc(S(=O)(=O)O)cc3c2O)=Nc2ccc(S(=O)(=O)O)cc21	-24.1% (inactive)	
Nc1ccn(C2O[C@H](CO)[C@@H](O)[C@@H]2O)c(=O)n1 (stereo not given in full)	-0.935% (inactive)	
O=C1CCC(=O)N1CO	-1.52% (inactive)	
CC1(C)[C@H]2C[C@H](C/C=C\CCCC(=O)O)[C@@H](NC(=O)c3csc4ccc(O)cc34)[C@@H]1C2	16.7% (inactive)	
Cc1ccc(C)c(NC(=O)Cn2cc(C(=O)c3ccco3)c3ccccc32)c1	0% (inactive)	
COC(=O)CCC[N+](C)(C)C	8.07% (inactive)	
Cc1c(C)n(CCN(C)C)c2ccc(C(=O)OCCN(C)C)cc12	-0.197% (inactive)	
Cc1c(C)c2c(c(C)c1O)CC[C@@](C)(CCC[C@H](C)CCC[C@H](C)CCCC(C)C)O2	0% (inactive)	
COc1ccc([C@@H]2N[C@H](C(=O)O)Cc3c2[nH]c2ccccc32)cc1CN1CCN(c2ccccc2F)CC1	-22.8% (inactive)	
Cc1ccc(-n2c(SCc3cccc(F)c3)nc3[nH]ncc3c2=O)cc1C	0% (inactive)	
CC12CCC(C[N+](C)(CCC[N+](C)(C)C)C1)C2(C)C (stereo not given)	-18.7% (inactive)	
COc1cc(NC(=O)c2ccccn2)ccc1Cl	7.79% (inactive)	
CCc1ccc(C2=CC(c3c(F)cccc3Cl)n3c(nc4ccccc43)N2)cc1 (stereo not given)	-4.3% (inactive)	
NC(=O)C[C@H](N)C(=O)O	-1.81% (inactive)	
